# From PubChem
# Most compounds without a hit are left out; they make up all but 7.6% or so of the library.
# SW480 rerep: A quantitative high throughput screen for small molecules that induce DNA re-replication in SW480 colon adenocarcinoma cells; SW480 DNA re-replication, Hoechst DNA content imaging, 48 h; Potency, µM (series often up to 46.1 µM), inactives show at the highest dose re-replication activation, hits mostly activators; hit rate 1.8% among 340,000; also: potency is read from the fitted curve at half-maximal effect; % of control where 0% means no effect; nearly all actives have a fitted effect of over 55% in size
#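 Quantitative HTS format with DMSO vehicle controls; 48 hr drug incubation at 37 C, then 40 min Hoechst staining and scanning imager measurement at 405 nm excitation.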
# KCNH2 3.1 inh: qHTS for Inhibitors of KCHN2 3.1: Mutant qHTS; Potassium voltage-gated channel subfamily H member 2, brain isoform KCNH2 3.1 (human); U2OS KCNH2 3.1, thallium flux FluxOr; hits give low values; activity change, % (tested at about 1.8 µM); hit rate 0.95% among 340,000; AID 720553, 2013;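 active = maximum activity change below -70%; inconclusive = maximum activity change from -70% to -50%; inactive = maximum activity change above -50%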;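 also: thallium influx rate constant from kinetic fluorescence after stimulation buffer; % is scaled to controls: 0 for no effect and ±100 for the full control effect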
#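 Measured as rate of thallium-driven FluxOr signal in transduced U2OS cells carrying the 3.1 channel, read kinetically for 2 min upon stimulation; values are rate constants scaled to DMSO control wells.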
# MCF10A rereplic: A quantitative high throughput screen for small molecules that induce DNA re-replication in MCF 10a normal breast cells; MCF 10A DNA re-replication, Hoechst nuclear intensity, 48 h; Potency, µM (series often up to 46.1 µM), for inactives: at the top dose activity, positive = re-replication, actives largely listed as activators; hit rate 2.9% among 350,000; also: potency is read from the fitted curve at half-maximal effect; % of control where 0% means no effect; nearly all actives have a fitted effect of over 50% in size
# KB-3-1 cytotox: qHTS assay for MDR1-selective chemotherapeutics: Primary screen using the parental adenocarcinoma cell KB-3-1; AID 1347075, 2019; KB-3-1 viability, CellTiter-Glo ATP luminescence, 72 h; hit rate 1.4% among 400,000; Potency, µM (top dose mostly 46.1 µM), hits mostly cytotoxic; also: potency is read from the fitted curve at half-maximal effect; % is scaled to controls: 0 for no effect and ±100 for the full control effect; nearly all actives have a fitted effect of over 60% in size
#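 Using CellTiter-Glo luminescence, growth of non-resistant KB-3-1 adenocarcinoma cells is assessed 72 h after pin-tool compound addition at 37 °C. Normalized responses across the concentration series yield fitted curves.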
# hERG WT inh: qHTS for Inhibitors of KCHN2 3.1: Wildtype qHTS | Voltage-gated inwardly rectifying potassium channel KCNH2 (Homo sapiens), Q12809 | U2OS, BacMam KCNH2, thallium flux FluxOr; hits give low values | activity change, % at 1.84 µM | hit rate 0.37% among 340,000 | AID 720551, 2013;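 active = maximum activity change below -70%; inconclusive = maximum activity change between -70% and -50%; inactive = maximum activity change above -50%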; also: % is scaled to controls: 0 for no effect and ±100 for the full control effect
# Target sequence (Q12809 whole entry, looked up): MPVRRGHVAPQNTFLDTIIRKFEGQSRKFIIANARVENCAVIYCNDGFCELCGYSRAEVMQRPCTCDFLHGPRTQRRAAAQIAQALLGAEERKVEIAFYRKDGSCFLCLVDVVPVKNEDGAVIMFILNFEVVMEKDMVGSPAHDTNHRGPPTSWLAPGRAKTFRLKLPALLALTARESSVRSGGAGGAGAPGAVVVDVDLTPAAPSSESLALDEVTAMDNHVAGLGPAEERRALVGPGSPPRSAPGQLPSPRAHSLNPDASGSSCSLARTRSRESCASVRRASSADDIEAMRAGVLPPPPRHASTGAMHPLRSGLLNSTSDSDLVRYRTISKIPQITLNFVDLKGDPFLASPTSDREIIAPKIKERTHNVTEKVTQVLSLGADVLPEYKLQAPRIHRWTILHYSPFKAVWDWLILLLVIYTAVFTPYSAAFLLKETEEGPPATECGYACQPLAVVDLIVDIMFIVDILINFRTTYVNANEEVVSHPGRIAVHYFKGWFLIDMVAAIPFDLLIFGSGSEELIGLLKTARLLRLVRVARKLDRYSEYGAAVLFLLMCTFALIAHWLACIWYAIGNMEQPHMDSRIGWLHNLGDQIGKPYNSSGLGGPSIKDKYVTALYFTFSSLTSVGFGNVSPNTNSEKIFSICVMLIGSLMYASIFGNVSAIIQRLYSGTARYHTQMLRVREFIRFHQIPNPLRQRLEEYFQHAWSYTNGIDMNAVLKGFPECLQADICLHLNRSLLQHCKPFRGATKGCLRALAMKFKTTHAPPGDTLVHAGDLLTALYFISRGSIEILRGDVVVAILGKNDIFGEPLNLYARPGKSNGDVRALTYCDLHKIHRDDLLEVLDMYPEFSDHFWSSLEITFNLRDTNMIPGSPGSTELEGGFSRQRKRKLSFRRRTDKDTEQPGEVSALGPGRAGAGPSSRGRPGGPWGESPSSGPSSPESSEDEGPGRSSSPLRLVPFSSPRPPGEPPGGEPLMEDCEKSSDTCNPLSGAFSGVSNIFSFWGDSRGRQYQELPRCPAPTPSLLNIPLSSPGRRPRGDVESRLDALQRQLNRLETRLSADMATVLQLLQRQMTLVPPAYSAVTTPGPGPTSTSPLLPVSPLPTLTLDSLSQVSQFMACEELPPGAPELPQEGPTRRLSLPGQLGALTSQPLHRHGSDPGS
#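 U2OS cells were transduced with wild-type KCNH2 virus (2.03 x 10^8 / mL) for 4 h at room temperature, then cultured overnight at 37 C. Thallium flux was read with FluxOr dye. Rate constants were normalized to DMSO controls.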
# KB-V1 cytotox: qHTS assay for MDR1-selective chemotherapeutics: Primary screen using the drug-selected MDR subline cells KB-V1 | AID 1347076, 2019 | hit rate 3.4% among 400,000 | Potency, µM (titrated, usually from 46.1 µM), hits mostly cytotoxic | KB-V1 MDR cells viability, CellTiter-Glo, 72 h; also: potency is read from the fitted curve at half-maximal effect; % is scaled to controls: 0 for no effect and ±100 for the full control effect; nearly all actives have a fitted effect of over 60% in size
#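 KB-V1, DMEM (no phenol red) + 10% FBS; cpd pin-transferred, titration series; 72 h, 37 degrees C; CellTiter-Glo, luminescence. Data normalized, curve-fit.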
# Active calls of the source: *; i = inactive; ? = inconclusive; · = not tested or not shown; [ ] = remark or other dose. Unless noted, calls follow the shape of the dose curve; as a rule, active = well fitted curve in the direction sought with a large enough effect; inconclusive = small, poorly fitted or top-dose-only effect, or another doubt; inactive = no such curve, though single readings can be large; an effect the other way counts as inactive or inconclusive.
SMILES,SW480 rerep,KCNH2 3.1 inh,MCF10A rereplic,KB-3-1 cytotox,hERG WT inh,KB-V1 cytotox
Cn1cc(S(=O)(=O)Nc2cccc3ccccc23)c(=O)n(C)c1=O,-11.0%,·,-4.9%,i,6.7,i
Cc1cccc(N2CCN(C(c3cccs3)c3nnnn3C(C)(C)C)CC2)c1C (stereo unspecified),-0.2%,-0.1,5.5%,i,2.1,?
Cc1ccc(C)c(Sc2ccc(NC(=O)CCN3C(=O)NC4(CCCC4)C3=O)cc2)c1,6.4%,8.0,23.1µM*,i,-6.4,i
CCc1cc(=O)oc2cc(C)c(CN3CCCC3)c(O)c12,-4.5%,4.9,?,i,-4.3,?
CN(CC(=O)Nc1c(Cl)cccc1Cl)C(=O)c1cc(-c2cccs2)nn1-c1ccccc1,-0.1%,-26.3,?,i,-1.8,4.11µM*
COc1ccc([C@H]2CC(=O)C=C(c3ccc(OC)nc3)C2)cc1,-6.0%,8.9,-24.2%,i,7.7,i
CCOC(=O)c1cnc(-n2nc(C)cc2C)nc1NNc1nc(C)cc(C)n1,-22.7%,5.8,-1.1%,i,-6.0,i
O=C(Cc1n[nH]c(=O)c2ccccc12)OCC(=O)c1ccc2c(c1)OCCO2,4.61µM*,2.2,2.06µM*,1.46µM*,2.9,?
Cc1[nH]n(-c2ccccc2)c(=O)c1N=Nc1ccc(F)cc1,-11.4%,-78.7*,10.2%,i,30.3,i
COc1ccc(CCNC(=O)c2sc3nc4n(c(=O)c3c2C)CCCC4)cc1OC,·,·,·,i,·,i
COc1ccc2cc(C(C)=O)c(=O)oc2c1,-0.5%,11.8,1.3%,i,-25.7,i
CN(C)c1ccc(/C=C/c2ccnc3ccccc23)cc1N,·,·,·,i,·,i
CS(=O)(=O)N1Cc2ccccc2CC1C(=O)O (stereo unspecified),-4.4%,-95.0*,-0.5%,i,-11.2,i
Cn1c(N2CCN(C(=O)NCc3ccccc3)CC2)nc2ccccc21,-1.9%,-12.5,0.8%,i,5.8,i
O=C(CN1C(=O)c2cccc3cccc(c23)C1=O)NCCN1CCOCC1,-8.6%,-2.4,1.84µM*,i,-2.5,i
COc1ccccc1C(=O)COC(=O)CN1C(=O)NC2(CCCC2)C1=O,-5.0%,1.8,2.9%,i,-0.7,i
O=S1(=O)CC(N2CCCCC2)CN1CCc1ccccc1 (stereo unspecified),·,·,·,i,·,i
COc1ccc(C(CNC(=O)CNS(=O)(=O)c2ccc(NC(C)=O)cc2)N2CCOCC2)cc1 (stereo unspecified),0.8%,-2.9,3.1%,i,-2.0,i
CN(C(=O)CSc1nnc(-c2ccccc2)o1)c1c(N)n(Cc2ccccc2)c(=O)[nH]c1=O,1.3%,6.9,0.4%,i,13.2,i
Cc1nn(-c2nc(-c3ccco3)cc(C(F)(F)F)n2)c(C)c1Br,-2.5%,2.3,0.3%,i,-1.3,i
Cc1ccc(CN(C(=O)c2ccc([N+](=O)[O-])cc2)c2ccccn2)cc1,·,·,·,i,·,i
COCc1cc(=O)[nH]c(SCCS(=O)(=O)c2ccc(C)cc2)n1,-6.1%,3.9,-1.1%,i,-0.5,i
Cc1[nH]n(-c2cccc3ccccc23)c(=O)c1/C=N/NC(=O)c1cccc([N+](=O)[O-])c1,?,7.7,?,?,-10.7,3.26µM*
CCn1ncc(NC(=S)NCCc2ccc(OC)c(OC)c2)c1C(N)=O,5.6%,-24.0,-44.9%,i,1.2,i
CCCCOc1ccc(Cc2c(Cl)nc(SC)nc2N2CCOCC2)cc1,3.9%,-13.0,15.4%,i,1.7,20.6µM*
Cc1ccc(OCC(=O)Nc2ccc(O)c(-c3nc4cc(C)c(C)cc4o3)c2)cc1,·,·,·,?,·,i
